# The sample as a whole holds a higher share of hits than the screen did.
# DT40 TDP1 no CPT = qHTS for Inhibitors of human tyrosyl-DNA phosphodiesterase 1 (TDP1): qHTS in cells in absence of CPT | DT40 Tdp1-/- hTDP1 cells, no CPT, ATP luminescence, 48 h | Potency, µM (top dose mostly 46.2 µM), for the others: top-dose activity change, negative = growth inhibition, actives largely listed as inhibitors | 15% of 420,000 active; further: potency means the concentration at half of the fitted maximal effect; nearly all actives have a fitted effect of over 55% in size
#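 A cellular qHTS used chicken DT40 cells lacking endogenous Tdp1 but carrying stably transfected human TDP1. Compounds were applied without camptothecin, and cell growth kinetics were judged by ATP-dependent luminescence after ≥48 hr.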
# IL1B secr inh = inhibitors of inflammasome signaling (IL-1 beta secretion). THP-1 LPS/ATP IL-1B secretion, AlphaLISA, 16 h; active compounds read low. activity change, % at 57.5 µM. 4.7% of 360,000 active. AID 743279; in the data active means activity change below about -50%; inconclusive means mostly about -30% to -49%
#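 Secreted IL-1B measured by AlphaLISA bead assay after 16 h compound exposure of THP-1 cells; compounds (final up to 57.5 uM) added 1 h before LPS (250 ng/mL) and ATP (1.25 mM) stimulation; lower signal means less secretion.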
# ALOX12 inh = blocks human arachidonate 12S-lipoxygenase; P18054; purified 12hLO, xylenol orange hydroperoxide absorbance; Potency, µM (highest dose often 108 µM), inactives show at the highest dose activity change, negative = inhibition, actives largely listed as inhibitors; 1.1% of 580,000 active; AID 1671190; further: potency means the concentration at half of the fitted maximal effect
# Target sequence (P18054 whole entry, looked up): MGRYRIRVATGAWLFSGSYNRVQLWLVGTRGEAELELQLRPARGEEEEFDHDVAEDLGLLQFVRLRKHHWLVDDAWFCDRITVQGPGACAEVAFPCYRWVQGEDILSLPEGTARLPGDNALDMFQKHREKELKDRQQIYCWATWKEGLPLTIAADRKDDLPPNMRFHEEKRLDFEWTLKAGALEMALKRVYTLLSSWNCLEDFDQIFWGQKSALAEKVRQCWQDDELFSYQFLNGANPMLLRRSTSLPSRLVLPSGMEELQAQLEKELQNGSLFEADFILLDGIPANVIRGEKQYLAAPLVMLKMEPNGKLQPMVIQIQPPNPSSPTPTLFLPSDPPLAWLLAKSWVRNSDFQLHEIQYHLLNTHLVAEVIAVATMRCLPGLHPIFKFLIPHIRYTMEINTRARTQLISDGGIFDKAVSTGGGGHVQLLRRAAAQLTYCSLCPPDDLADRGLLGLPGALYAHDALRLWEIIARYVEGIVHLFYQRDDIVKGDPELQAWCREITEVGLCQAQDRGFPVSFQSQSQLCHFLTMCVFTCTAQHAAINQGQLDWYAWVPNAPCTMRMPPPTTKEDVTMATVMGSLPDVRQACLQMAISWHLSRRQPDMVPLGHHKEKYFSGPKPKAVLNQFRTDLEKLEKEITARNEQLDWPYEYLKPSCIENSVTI
#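 Purified human 12hLO at 150 nM in 25 mM Hepes, 0.01% Triton X-100, pH 7.0, preincubated 15 min at room temperature with compound. Reaction started with 40 uM arachidonic acid, 30 min at room temperature. Hydroperoxide measured by Fe-xylenol orange, 573/405 nm absorbance ratio.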
# HT1080-NT tox = kills 2HG-producing HT-1080-NT fibrosarcoma cells; Potency, µM (top dose mostly 46.1 µM), for the others: at the top dose activity, negative = less viability, usual class: cytotoxic; HT-1080-NT fibrosarcoma viability, CellTiter-Glo ATP luminescence, 48 h; 1.6% of 360,000 active; AID 686970;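 further: NT is the 2HG producing partner of a matched IDH1 knockdown line; potency means the concentration at half of the fitted maximal effect; 0% = DMSO-treated cells and -100% = media-only wells without cells; nearly all actives have a fitted effect of over 55% in size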
#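 Fibrosarcoma NT cells, 750 per well in 5% FBS RPMI, were exposed to compound for 48 hours. Viability: CellTiter-Glo luminescence.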
# TDP1 cell CPT = growth inhibition of DT40 Tdp1-/-;hTDP1 cells with camptothecin (screen for TDP1 inhibitors) | chicken DT40 Tdp1-/-;hTDP1 cells + 20 nM CPT, ATP luminescence, 48 h | Potency, µM (titrated, usually from 46.2 µM), inactives show at the highest dose activity change, negative = growth inhibition, hits mostly inhibitors | 12% of 420,000 active; further: potency means the concentration at half of the fitted maximal effect; nearly all actives have a fitted effect of over 55% in size
#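 Chicken DT40 Tdp1-/- cells stably complemented with human TDP1 were seeded at 400 cells/well in medium containing 20 nM camptothecin, exposed to pin-transferred compounds, and grown at 37 °C for at least 48 hr. Viability was read as ATP luminescence.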
# HT1080 IDH1KD tx = kills HT-1080 cells with IDH1 knockdown | HT-1080 IDH1 knockdown viability, ATP luminescence, 48 h | Potency, µM (top dose mostly 46.1 µM), without a hit: at the top dose activity, negative = toxicity, hits mostly cytotoxic | 2% of 360,000 active | AID 686971;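 further: potency means the concentration at half of the fitted maximal effect; 0% = DMSO wells and -100% = cell-free medium wells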
#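 CellTiter-Glo luminescence after 48 h compound exposure at 37 degrees C of IDH1-knockdown HT-1080 cells in 5% FBS RPMI. %Activity scaled between DMSO wells and cell-free media wells, with curves fitted and assigned curve classes.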
# Numbers without * were called inactive; u = inconclusive; x = not tested or not shown; ! = a repeat was not active; [ ] = remark or other dose. Unless noted, the call rests on the fitted dose curve; in most records, active means well fitted curve in the direction sought with a large enough effect; inconclusive means small, poorly fitted or top-dose-only effect, or another doubt; inactive means no such curve, though single readings can be large; an effect the other way counts as inactive or inconclusive. Unless noted, on the % scale 0 is the no-effect control and ±100 the full control effect.
SMILES,DT40 TDP1 no CPT,IL1B secr inh,ALOX12 inh,HT1080-NT tox,TDP1 cell CPT,HT1080 IDH1KD tx
COc1ccccc1CNC(=O)CCc1nc2ccccc2c(=O)[nH]1,-26.4%,12.1,-16.7%,-0.8%,-14.3%,8.7%
CCOc1ccc(CCN2C(=O)C(=O)N([C@@H](Cc3ccccc3)CN3CCC[C@H]3CN3C(=O)C(=O)NC[C@@H]3Cc3ccc(O)cc3)C[C@@H]2Cc2ccc(O)cc2)cc1,u,-60.1*,u,-9.4%,u,-5.2%
COc1ccc(/C=N/NC(=O)c2sccc2OCc2ccc(F)cc2)cc1OC,23.1µM*,10.0,45.9%,-6.0%,16.4µM*,1.0%
CCCS(=O)(=O)N1CCc2ccc(NC(=O)NC)cc21,x,x,-9.4%,x,x,x
CCN(CC)C(=O)C1=C(C)N(Cc2ccc(C(C)(C)C)cc2)C(=O)C(CC(=O)NCCc2ccccn2)C1 (stereo not drawn),u,-6.3,1.8%,-7.3%,u,-4.0%
CCOC(=O)[C@]12CCCC=C1N(Cc1ccc3c(c1)OCO3)C(=O)[C@H](CC(=O)NCc1ccc(OC)c(OC)c1)C2,u,-4.8,-1.2%,2.5%,u,7.6%
CCN(CC)c1ccc(/C=C2\C(=O)N(c3nnc(C)c(=O)[nH]3)N=C2C)cc1,18.4µM*,-97.8*,-16.4%,u,13µM*,u
Cc1cc(NC(=O)CSc2nnc(-c3ccccc3)o2)no1,23.1µM*,-11.0,11.1%,-9.4%,u,-17.8%
CCCCCCC[n+]1ccc(/C=C/c2c[nH]c3ccccc23)cc1,0.316µM*,x,x,x,0.282µM*,x
O=C(NCCc1nc2ccccc2n1Cc1c(F)cccc1Cl)c1ccco1,u,x,-6.1%,x,u,x
CCOC(=O)c1ccc2c(c1)n(CC)c(/C=C/Nc1ccccc1)[n+]2CC,11.6µM*,0.0,u,-4.5%,18.4µM*,-11.0%
CC1CCN(CCCNC(=O)c2cc3c(=O)n(C)c4ccccc4c3n2C)CC1,32.6µM*,-66.4*,243.9%,-17.7%,23.1µM*,-8.8%
CC(=O)/C=C/n1c(=S)oc2ccccc21,0.651µM*,-97.8*,-3.3%,5.17µM*,0.82µM*,5.17µM*
CC1(C(=O)Nc2cccc3ncccc23)Cc2ccccc2C(=O)O1 (stereo not drawn),x,x,19.8%,x,x,x
O=C(Cn1cnc([N+](=O)[O-])n1)N/N=C/c1ccccc1O,16.4µM*,166.2,-11.3%,u,16.4µM*,u
O=C(CN1CC[n+]2c(-c3cccs3)csc21)c1ccc(Br)cc1,3.66µM*,u,-23.2%,-6.4%,1.84µM*,-1.7%
COc1cccc(-c2nc(CSCC(=O)NCCc3ccc(Cl)cc3)c(C)o2)c1,u,x,-11.9%,x,9.2µM*,x
CCCCn1c(CN(C)Cc2[nH]c3ccccc3c2C)cnc1S(=O)(=O)CC,x,x,45.8%,x,x,x
O=C(CC(=O)Nc1ccc(Br)cc1)Nc1ccc(Br)cc1,10.3%,12.2,0.0%,0.8%,12.8%,0.0%
CCC1NC(=O)c2ccccc2N1c1cccc(Cl)c1 (stereo not drawn),16.4µM*,34.2,u,-27.2%,u,u
CC1C=CCC2C(=O)N(c3cccc(C(=O)NCc4ccccc4)c3)C(=O)C12 (stereo not drawn),5.3%,6.1,31.6µM*,11.5%,-5.0%,5.2%
COc1ccccc1Cc1c(-c2ccc(C)cc2)nc2ccc(Br)cn12,23.1µM*,-23.7,-26.4%,-18.2%,20.6µM*,-6.6%
COc1ccc2[nH]c(C)c(C(=O)CNc3nccs3)c2c1,10µM*,x,x,x,7.94µM*,x
Cc1coc2c(C)c3oc(=O)c(CC(=O)NCc4ccccc4)c(C)c3cc12,4.61µM*,x,-17.3%,x,5.8µM*,x
CCN(CC)S(=O)(=O)c1ccc(NC2c3ccccc3C(=O)N2Cc2ccc3c(c2)OCO3)cc1 (stereo not drawn),u,-16.4,23.8%,-18.5%,16.4µM*,-19.5%
SMILES,DT40 TDP1 no CPT,IL1B secr inh,ALOX12 inh,HT1080-NT tox,TDP1 cell CPT,HT1080 IDH1KD tx
CC1(C(=O)Nc2cccc(C(F)(F)F)c2)Cc2c(-c3cccc(C(F)(F)F)c3)ccnc2O1 (stereo not drawn),u,-17.3,-14.6%,u,u,u
Cc1cc(C)c2oc(=O)cc(-c3cc4ccccc4o3)c2c1,x,x,-15.1%,x,x,x
CC(=O)Nc1ccc2c(c1)nc1n2[C@@H](CNC2CCOCC2)COC1,x,x,-5.4%[176 µM],x,x,x
CC1(C)CC(NC(=S)Nc2cc(F)cc(F)c2)CC(C)(C)N1,x,x,-0.3%,x,x,x
COc1cc(OC)cc(C(=O)N2CCC(Cc3nc(-c4ccc(F)cc4)no3)CC2)c1,x,x,-13.0%,x,x,x
CCC1(C)Cc2c(sc3nnn(Cc4ccccc4Cl)c(=O)c23)CO1 (stereo not drawn),16.4µM*,-19.7,0.0%,11.0%,u,-2.6%
O=C(NCc1ccc(N2CCCC2=O)cc1)c1ccc(F)cc1,1.7%,33.4,-2.1%,10.5%,2.0%,27.8%
COc1cc(OC)c(OC)cc1/C=C1\SC(N2CCCCC2)=NC1=O,u,-17.5,328.8%,-3.8%,-26.0%,-13.4%
O=C1Cc2ccccc2C(=O)N1c1cccc(Cl)c1,-28.5%,12.0,-21.6%,11.1%,-27.0%,5.2%
COc1cc(/C=C2\SC(=O)NC2=O)ccc1Oc1ccc([N+](=O)[O-])cc1[N+](=O)[O-],16.4µM*,0.0,u,-27.3%,18.4µM*,u
O=C(O)C(c1c[nH]c2ccccc12)N1CCN(S(=O)(=O)c2ccccc2)CC1 (stereo not drawn),x,x,-24.0%,x,x,x
COCCNC(=O)c1ccc(C(C)(C)C)cc1,x,x,56.8%,x,x,x
N#Cc1ccc(CSc2nnc(-c3ccncc3)n2CCc2ccccc2)cc1,u,15.9,0.0%,23.1µM*,-27.4%,u
Cc1ccc(-n2c3nc(=O)[nH]c(=O)c-3cc3cc([N+](=O)[O-])ccc32)cc1C,1.3µM*,0.0,u,-29.5%,0.581µM*,u
Cc1ccc(Cl)cc1Nc1nc(N2CCOCC2)nc(N2CCOCC2)n1,u,-54.4*,0.5%,-1.0%,u,1.0%
CC(C)N[C@@H]1CO[C@H](CNC(=O)c2ccccc2)[C@H]1O,x,x,57.2%[176 µM],x,x,x
CNS(=O)(=O)c1cc(C(=O)NCC2(c3ccccc3)CC2)cc(C)c1C,x,x,-0.8%,x,x,x
CN1CCN(c2nc3ccccc3nc2NS(=O)(=O)c2ccc(Cl)cc2)CC1,x,x,-1.9%,x,x,x
COc1cc(OC)cc(C(=O)Nc2cc(C)c(O)c(-c3nc4ccccc4o3)c2)c1,x,x,24.6%,x,x,x

# Compound activity from PubChem BioAssay.
